Results as given in PubChem BioAssay (NCATS).
Where “and” joins values, the source holds several entries; their conditions need not be identical. Equal values may be shown once. Inconclusive results are not listed. Calls of active or inactive are those of the source. Unless noted, the call rests on the fitted dose curve; in most records, active means well fitted curve in the direction sought with a large enough effect; inconclusive means small, poorly fitted or top-dose-only effect, or another doubt; inactive means no such curve, though single readings can be large; an effect the other way counts as inactive or inconclusive.

Assays:
[1] = Cell Viability - Jurkat (AID 426;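 active means dose-dependent loss of cell ATP signal giving a full or clear fitted curve, ranked by lower potency value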;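 further: potency means the concentration at half of the fitted maximal effect; cells exposed to compound for 40 hours at 37 °C before ATP read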); settings: qHTS
Summary of the method: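 qHTS, 1536-well; Jurkat E6-1, 5000 cells/well, complete medium; cpd 40 hr, 37 °C; CellTiter-Glo 20 min RT; luminescence. AC50 by Hill fit.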

[2] = Cell Viability - Hek293 (AID 427;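 active means compounds whose dose-response curve shows a full or clear partial loss of cell viability, called from curve shape rather than a numeric limit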;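 further: potency means the concentration at half of the fitted maximal effect; cells exposed to compound for 40 hours at 37 °C before reading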); settings: qHTS
Summary of the method: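 Luminescent ATP read-out (CellTiter-Glo, 20 min RT) after 40 hr compound exposure at 37 °C in complete medium. Signal normalized to DMSO (basal) and 100 uM tamoxifen (100% inhibition); concentration-response fitted with the standard Hill equation to give AC50.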

[3] = Cell Viability - HepG2 (AID 433; calls by dose curve;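 further: potency means the concentration at half of the fitted maximal effect; cells exposed to compound for 40 hours; potency for ATP loss meaning cytotoxicity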); settings: qHTS
Summary of the method: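 HepG2 cells, 1500 per well, treated 40 hr at 37 °C in complete medium; viability from intracellular ATP by CellTiter-Glo luminescence. Normalized to DMSO and 100 uM tamoxifen; AC50 from Hill fit of qHTS concentration-response.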

[4] = Cell Viability - HUV-EC-C (AID 542); settings: HUV-EC-C endothelial cell viability, qHTS; series mostly up to 92.2 µM;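 further: cells exposed to compound for 40 hours; on the % scale 0 is the no-effect control and ±100 the full control effect; nearly all actives have a fitted effect of over 35% in size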
Summary of the method: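 qHTS cytotoxicity: HUV-EC-C, 1000 cells/well, 5 hr settle, compound 40 hr 37 °C, CellTiter-Glo, luminescence. AC50 via Hill equation.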

[5] = Cell Viability - H-4-II-E (AID 543); settings: H-4-II-E rat hepatoma viability; series mostly up to 92.2 µM;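 further: cells exposed to compound for 40 hours; nearly all actives have a fitted effect of over 35% in size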; further: potency means the concentration at half of the fitted maximal effect
Summary of the method: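 Luminescent ATP signal (CellTiter-Glo) served as the viability read-out, with cytotoxicity seen as a concentration-dependent ATP drop. Cells were treated for 40 hours in complete medium. AC50 values derive from Hill-equation modelling.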

[6] = Cell Viability - SH-SY5Y (AID 544); settings: SH-SY5Y neuroblastoma cell viability; series mostly up to 92.2 µM;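 further: cells exposed to compound for 40 hours; nearly all actives have a fitted effect of over 55% in size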
Summary of the method: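 Luminescent ATP read-out (CellTiter-Glo) measures loss of viable SH-SY5Y neuroblastoma cells after 40 hr compound exposure at 37 °C. AC50 values derive from standard Hill modelling of qHTS concentration-response data.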

[7] = Cellular Toxicity (caspase-3) SHSY5Y (AID 657); settings: SH-SY5Y caspase-3 activation, DMSO zero, 10 µM staurosporine = 100%; series mostly up to 91.7 µM
Summary of the method: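 SH-SY5Y human neuroblastoma cells, 1500/well, exposed to compound for 16 hours at 37 °C in complete medium. Caspase-3/7 activity read by Caspase-Glo luminescence after 1 hr at room temperature, normalized to DMSO and 10 uM staurosporine; AC50 from Hill fit.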

[8] = Cellular Toxicity (caspase-3) SK-N-SH (AID 661); settings: SK-N-SH caspase-3 activation, qHTS, DMSO as zero, staurosporine as full; series mostly up to 91.7 µM
Summary of the method: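 Human neuroblastoma SK-N-SH, 1500 cells/well, 5 hr pre-incubation, then compound 16 hr, 37 °C. Caspase-Glo 3/7 reagent, 1 hr RT, luminescence. Norm. to DMSO/10 uM staurosporine; Hill-fit AC50.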

[9] = Cellular Toxicity (caspase-3) H-4-II-E (AID 663); settings: H-4-II-E rat hepatoma; Potency: caspase-3 activation; series mostly up to 92.2 µM;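 further: cells exposed to compound for 16 hr before readout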
Summary of the method: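 Apoptosis induction is scored as increased luminescence from caspase 3/7 substrate cleavage in rat hepatoma H-4-II-E cells exposed to compound for 16 hr. Activity is scaled between DMSO and 100 uM tamoxifen.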

[10] = Cellular Toxicity (caspase-3) N2a (AID 665); settings: N2a cells, luminescence, normalized: DMSO 0%, 10 µM staurosporine 100%; series mostly up to 92.2 µM;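 further: compound exposure lasted 16 h at 37 °C before readout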
Summary of the method: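 N2a cells, 1500/well, 5 h settle at 37 °C; cpd 16 h, 37 °C; Caspase-Glo 3/7, 1 h RT; luminescence. Norm: DMSO = 0, 10 uM staurosporine = 100%. AC50, Hill fit.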

[11] = Cellular Toxicity (caspase-3) NIH 3T3 (AID 666); settings: NIH 3T3 caspase-3 activation, apoptosis/toxicity, 0% DMSO, 100% is 100 µM tamoxifen; series mostly up to 92.2 µM;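 further: caspase signal read after 16 h compound exposure; 0% = DMSO basal and 100% = 100 µM tamoxifen stimulation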
Summary of the method: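 Luminescence from aminoluciferin released by caspase-3/7 cleavage of a peptide substrate served as read-out. Mouse fibroblast NIH 3T3 cells were exposed to compounds over a concentration range for 16 hours, and AC50 values came from standard Hill modelling.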

[12] = MultiTox-Fluor Cytotoxicity Assay - LYMP1-001 - Dead Cells (AID 946); settings: LYMP1-001 lymphoblastoid cells, dead-cell protease fluorescence; series mostly up to 92.2 µM;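 further: 0% = DMSO and 100% = tetraoctylammonium bromide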
Summary of the method: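 AC50 from Hill fit of concentration-response; data normalized to DMSO (basal) and 15 uM tetraoctylammonium bromide (100%). LYMP1-001 lymphoblastoid cells, 2500/well, 16 hr compound at 37 C; dead-cell protease fluorescence, Ex/Em 485/520.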

[13] = Cell Viability - LYMP1-002 - Assay at 16 hr (AID 948); settings: LYMP1-002 lymphoblastoid cell viability; series mostly up to 92.2 µM;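 further: 0% = DMSO alone and full effect = 92 µM tetraoctylammonium bromide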
Summary of the method: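 LYMP1-002 human lymphoblastoid cells, 2500/well, were treated with compounds for 16 hr at 37 C in complete medium. Viability was read as intracellular ATP by CellTiter-Glo luminescence, and AC50 was derived from a Hill fit to concentration-response data.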

[14] = Cell Viability - LYMP2-010 (AID 981); settings: LYMP2-010 lymphoblastoid cell viability, qHTS; series mostly up to 92.2 µM; further: on the % scale 0 is the no-effect control and ±100 the full control effect; nearly all actives have a fitted effect of over 55% in size
Summary of the method: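 Luminescent ATP signal (CellTiter-Glo) served as the viability read-out. Cells of the human lymphoblastoid line were treated with compound over a concentration range for 24 hours at 37 C, and AC50 values came from Hill-equation modeling.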

[15] = Cell Viability - LYMP2-012 (AID 982); settings: LYMP2-012 lymphoblastoid cell viability qHTS; series mostly up to 92.2 µM;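 further: cellular ATP by luciferase luminescence where a drop means cytotoxicity; cells exposed to compound for one day before reading; 0% = DMSO only and full loss = 92 µM tetraoctylammonium bromide; nearly all actives have a fitted effect of over 55% in size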
[16] = Cell Viability - LYMP2-018 (AID 985); settings: LYMP2-018 lymphoblastoid cells, viability (qHTS); series mostly up to 92.2 µM;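 further: compound exposure lasted 24 hr at 37 °C; plate controls were DMSO only for no effect and tetraoctylammonium bromide at 92 µM for full effect; nearly all actives have a fitted effect of over 50% in size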
Summary of the method: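 Luminescent ATP signal (CellTiter-Glo, read after 30 min at room temperature) reports viable cells after 24 hr compound treatment at 37 C. Concentration-response data were fitted to the standard Hill equation for AC50.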

[17] = Cell Viability - LYMP2-024 (AID 988); settings: LYMP2-024 lymphoblastoid cell viability; series mostly up to 92.2 µM;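 further: plate controls were DMSO only for no effect and 92 µM tetraoctylammonium bromide for full effect; nearly all actives have a fitted effect of over 60% in size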
Summary of the method: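 Steps: seed 2500 cells/well, 5 hr 37 C; add compound, 24 hr 37 C; add CellTiter-Glo, 30 min room temperature; read luminescence. AC50 derived by Hill modelling of concentration-dependent ATP loss.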

[18] = biological target: Retinoic acid receptor RXR-alpha (Homo sapiens) (UniProt P19793); assay: qHTS assay for small molecule antagonists of retinoid X receptor alpha signaling (AID 588546; active means well fitted inhibition curve with a large enough effect in the signal ratio, with a control signal flat, not every such curve was filed as active; the % refers to the signal ratio;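 further: cells stimulated with 9-cis-retinoic acid as agonist; on the % scale 0 is the no-effect control and ±100 the full control effect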); settings: HEK293T RXRa-UAS-bla, beta-lactamase ratio, antagonist mode
Retinoic acid receptor RXR-alpha (Homo sapiens), sequence (P19793 whole entry, looked up): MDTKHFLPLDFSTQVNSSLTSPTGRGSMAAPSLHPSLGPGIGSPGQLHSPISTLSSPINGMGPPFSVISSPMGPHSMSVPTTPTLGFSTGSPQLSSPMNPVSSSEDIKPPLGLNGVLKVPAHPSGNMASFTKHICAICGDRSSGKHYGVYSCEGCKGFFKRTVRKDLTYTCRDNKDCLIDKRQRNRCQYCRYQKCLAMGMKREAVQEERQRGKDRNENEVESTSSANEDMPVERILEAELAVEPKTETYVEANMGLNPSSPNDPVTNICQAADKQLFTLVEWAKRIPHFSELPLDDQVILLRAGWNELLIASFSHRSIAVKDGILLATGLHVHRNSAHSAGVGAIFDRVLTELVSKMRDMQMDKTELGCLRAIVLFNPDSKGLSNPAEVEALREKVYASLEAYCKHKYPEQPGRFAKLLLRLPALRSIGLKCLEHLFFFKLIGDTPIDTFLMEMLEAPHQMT
Summary of the method: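 Beta-lactamase reporter inhibition, read as CCF4 fluorescence ratio (ex 405, em 460/530 nm) after 2 h at RT. HEK293T UAS-bla cells, 2500/well, were stimulated with 9-cis-RA at 500 or 100 nM final alongside test compound for 18 h at 37 C.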

[19] = qHTS assay for small molecule agonists of the antioxidant response element (ARE) signaling pathway measured by Nrf2-dependant transcriptional activity - cell viability counter screen (AID 720653; active means well fitted curve in the direction sought with a large enough effect in the repeat runs; an effect the other way counts as inactive or inconclusive; further: on the % scale 0 is the no-effect control and ±100 the full control effect); settings: ARE-bla HepG2 viability, CellTiter-Glo ATP luminescence, 16 h; max response: hits give low values
Summary of the method: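 Cytotoxicity counter screen: intracellular ATP quantified by CellTiter-Glo luminescence in the same ARE-bla HepG2 plates, after 16 h compound exposure and a 2 h beta-lactamase substrate step.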

[20] = qHTS assay for cell viability of the p53RE-bla HCT-116 cell line (AID 743292); settings: p53RE-bla HCT-116 viability, ATP luminescence, 16 h; series mostly up to 95 µM; further: on the % scale 0 is the no-effect control and ±100 the full control effect; nearly all actives have a fitted effect of over 55% in size
Summary of the method: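 HCT-116 p53RE-bla cells seeded 4,000/well; 5 h at 37 C; compound (DMSO) added; 16 h at 37 C; CellTiter-Glo added, 30 min RT; luminescence read.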

c1ccc2c(c1)c1cccc3ccc4cccc2c4c31
inactive: Potency [1] > 92 µM | Potency [2] > 92 µM | Potency [3] > 92 µM | outcome [4] | Potency [5] | Potency [6] | outcome [7] | outcome [8] | Potency [9] | outcome [10] | outcome [11] | Potency [12] | Potency [13] | Potency [14] | Potency [15] | Potency [16] | Potency [17] | max response [18] -6.5% and -1.07% | max response [19] -0.0817% and -5.96% | Potency [20]

O=C(O)CC(C(=O)O)C(CC(=O)O)C(=O)O (stereo not given)
inactive: Potency [1] > 92 µM | Potency [2] > 92 µM | Potency [3] > 92 µM | outcome [4] | Potency [5] | Potency [6] | outcome [7] | outcome [8] | Potency [9] | outcome [10] | outcome [11] | Potency [12] | Potency [13] | Potency [14] | Potency [15] | Potency [16] | Potency [17] | max response [18] -2.56% and -11.2% | max response [19] -9.78% and -3.54% | Potency [20]

O=C(/C=C/c1ccc(O)c(O)c1)O[C@@H](C(=O)O)[C@@H](OC(=O)/C=C/c1ccc(O)c(O)c1)C(=O)O
inactive: Potency [1] > 92 µM | Potency [2] > 92 µM | Potency [3] > 92 µM | outcome [4] | Potency [5] | Potency [6] | outcome [7] | outcome [8] | Potency [9] | outcome [10] | outcome [11] | Potency [12] | Potency [13] | Potency [14] | Potency [15] | Potency [16] | Potency [17] | max response [18] 13% | max response [19] 27.4% | Potency [20]

S=C1NC=NC2N=CNC12 (stereo not given)
active: Potency [1] 0.128 µM | Potency [2] 1.03 µM | Potency [3] 1.23 µM | Potency [5] 0.158 µM
inactive: outcome [4] | outcome [7] | outcome [8] | Potency [9] | outcome [11] | Potency [12] | Potency [14] | Potency [15] | Potency [16] | Potency [17] | max response [18] -10.4%

COC(=O)c1ccc(C=O)cc1
inactive: Potency [1] > 92 µM | Potency [2] > 92 µM | Potency [3] > 92 µM | outcome [4] | Potency [5] | Potency [6] | outcome [7] | outcome [8] | Potency [9] | outcome [10] | outcome [11] | Potency [12] | Potency [13] | Potency [14] | Potency [15] | Potency [16] | Potency [17] | max response [18] 21.2% and -1.21% | max response [19] -1.73% and -0.32% | Potency [20]

CCO
inactive: Potency [1] > 92 µM | Potency [2] > 92 µM | Potency [3] > 92 µM | outcome [4] | Potency [5] | Potency [6] | outcome [7] | outcome [8] | Potency [9] | outcome [10] | outcome [11] | Potency [12] | Potency [13] | Potency [14] | Potency [15] | Potency [16] | Potency [17] | max response [18] -6.86% | max response [19] 7% | Potency [20]

Clc1cc(Cl)c(Cl)c(Cl)c1Cl
inactive: Potency [1] > 92 µM | Potency [2] > 92 µM | Potency [3] > 92 µM | outcome [4] | Potency [5] | Potency [6] | outcome [7] | outcome [8] | Potency [9] | outcome [10] | outcome [11] | Potency [12] | Potency [13] | Potency [14] | Potency [15] | Potency [16] | Potency [17] | max response [18] -0.48% and -22.2% | max response [19] -0.0319% and -1.01% | Potency [20]

CCCCOCCO
inactive: Potency [1] > 92 µM | Potency [2] > 92 µM | Potency [3] > 92 µM | outcome [4] | Potency [5] | Potency [6] | outcome [7] | outcome [8] | Potency [9] | outcome [10] | outcome [11] | Potency [12] | Potency [13] | Potency [14] | Potency [15] | Potency [16] | Potency [17] | max response [18] 8.5% and -5.75% and -0.568% | max response [19] 4.17% and -5.63% and -2.53% | Potency [20]

O=NO
inactive: Potency [1] > 92 µM | Potency [2] > 92 µM | Potency [3] > 92 µM | outcome [4] | Potency [5] | Potency [6] | outcome [7] | outcome [8] | Potency [9] | outcome [10] | outcome [11] | Potency [12] | Potency [13] | Potency [14] | Potency [15] | Potency [16] | Potency [17] | max response [18] 16.8% and -9.55% | max response [19] -5.36% and 6.29% | Potency [20]

CN(C)C=O
inactive: Potency [1] > 92 µM | Potency [2] > 92 µM | Potency [3] > 92 µM | outcome [4] | Potency [5] | Potency [6] | outcome [7] | outcome [8] | Potency [9] | outcome [10] | outcome [11] | Potency [12] | Potency [13] | Potency [14] | Potency [15] | Potency [16] | Potency [17] | max response [18] 8.45% and -9.56% | max response [19] -6.03% and 8.83% and -4.93% | Potency [20]

Cc1ccccc1C
inactive: Potency [1] > 92 µM | Potency [2] > 92 µM | Potency [3] > 92 µM | outcome [4] | Potency [5] | Potency [6] | outcome [7] | outcome [8] | Potency [9] | outcome [10] | outcome [11] | Potency [12] | Potency [13] | Potency [14] | Potency [15] | Potency [16] | Potency [17] | max response [18] 24.2% and -2.36% | max response [19] -17.8% and 4.54% | Potency [20]
